Assay outcomes deposited in PubChem by National Center for Advancing Translational Sciences (NCATS).
The list is not random: actives were taken first. Their share in the collection is about 11%.
FLuc inh – inhibitors of firefly (Photinus pyralis) luciferase; actives 2.5% (n = 76,000); P08659; AID 1347043; Potency, µM (top dose mostly 115 µM), hits mostly inhibitors; purified P. pyralis luciferase, luminescence, biochemical; active means well fitted curve in the direction sought with a large enough effect; inconclusive means small, poorly fitted or top-dose-only effect, or another doubt; inactive means no such curve, though single readings can be large; an effect the other way counts as inactive or inconclusive; further: nearly all actives have a fitted effect of over 65% in size
Target sequence (P08659 whole entry, looked up): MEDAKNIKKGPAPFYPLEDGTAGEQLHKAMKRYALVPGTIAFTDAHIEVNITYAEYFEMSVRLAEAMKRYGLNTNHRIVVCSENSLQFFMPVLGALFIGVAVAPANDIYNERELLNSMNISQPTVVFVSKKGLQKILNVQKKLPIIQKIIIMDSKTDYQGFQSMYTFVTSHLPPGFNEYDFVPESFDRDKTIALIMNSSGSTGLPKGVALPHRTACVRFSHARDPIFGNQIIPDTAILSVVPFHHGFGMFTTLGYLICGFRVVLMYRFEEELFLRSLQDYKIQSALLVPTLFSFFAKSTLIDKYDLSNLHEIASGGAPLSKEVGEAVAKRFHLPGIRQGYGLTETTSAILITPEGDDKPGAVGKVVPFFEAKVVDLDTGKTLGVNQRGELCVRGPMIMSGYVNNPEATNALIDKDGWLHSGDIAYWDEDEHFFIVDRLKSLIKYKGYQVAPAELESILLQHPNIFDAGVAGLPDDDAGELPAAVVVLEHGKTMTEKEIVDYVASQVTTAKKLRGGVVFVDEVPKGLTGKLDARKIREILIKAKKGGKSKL
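Luminescence read by CCD imager after adding enzyme (10nM final) to wells holding compound, titrated in qHTS. Substrates 10uM each D-luciferin and ATP; buffer 50mM Tris acetate pH 7.5, 10mM Mg acetate, Tween-20, BSA.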
NIH3T3 tox – NIH 3T3 cell cytotoxicity | NIH 3T3 viability, CellTiter-Glo ATP luminescence, 48-72 h | Potency, µM (titrated, usually from 96.7 µM), most hits filed as inhibitors | actives 4.3% (n = 94,000) | AID 1345082; active means well fitted curve in the direction sought with a large enough effect; inconclusive means small, poorly fitted or top-dose-only effect, or another doubt; inactive means no such curve, though single readings can be large; an effect the other way counts as inactive or inconclusive; further: nearly all actives have a fitted effect of over 55% in size
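Mouse fibroblast NIH 3T3 cells, 400 per well, received compound via pintool and were incubated for 48 or 72 hr prior to CellTiter-Glo ATP luminescence measurement.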
HEK293 tox – HEK 293 cell cytotoxicity; HEK 293 viability, ATP luminescence (CellTiter-Glo), 48-72 h; Potency, µM (highest dose often 115 µM), actives largely listed as inhibitors; actives 6.6% (n = 94,000); active means well fitted curve in the direction sought with a large enough effect; inconclusive means small, poorly fitted or top-dose-only effect, or another doubt; inactive means no such curve, though single readings can be large; an effect the other way counts as inactive or inconclusive; further: nearly all actives have a fitted effect of over 60% in size
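Read-out: CellTiter-Glo ATP luminescence. Cells: HEK 293, 250 cells/well. Exposure: 48 or 72 hr, 37 degree Celsius.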
NPR1 antag – human Npr1 receptor antagonism; HEK293 hNpr1 GloSensor cGMP, ANP-stimulated luminescence; actives 1.6% (n = 76,000); AID 1347048; Potency, µM (top dose mostly 46.3 µM), hits mostly inhibitors; P16066; further: nearly all actives have a fitted effect of over 60% in size
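HEK293 cells stably expressing human Npr1 and cGMP GloSensor pGS-40F, loaded 2 h with 2% GloSensor reagent, given compound 30 min at room temperature. Luminescence read before and 20 min after 0.1 nM hNppA.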
NPR1 antag cnf – confirmation of human Npr1 natriuretic peptide receptor antagonists. AID 1347044. shares compounds with NPR1 antag. Potency, µM (highest dose often 57.6 µM), actives largely listed as inhibitors. HEK293 hNpr1 cGMP GloSensor luminescence, ANP-stimulated. actives 76% (n = 1,400); further: nearly all actives have a fitted effect of over 70% in size
NPR2 antag – selectivity test of Npr1 antagonists against human Npr2; shares compounds with NPR1 antag; HEK293 hNpr2 GloSensor cGMP luminescence, CNP-stimulated; Potency, µM (doses to about 57.6 µM), usual class: inhibitors; actives 67% (n = 1,400); further: nearly all actives have a fitted effect of over 70% in size
FLuc counter – counter-screen for Npr1 antagonists: firefly luciferase inhibitors | AID 1347047 | actives 0.7% (n = 1,400) | Potency, µM (titrated, usually from 57.6 µM), most hits filed as inhibitors | shares compounds with NPR1 antag | purified FLuc enzyme, luminescence, Km substrate; active means well fitted curve in the direction sought with a large enough effect; inconclusive means small, poorly fitted or top-dose-only effect, or another doubt; inactive means no such curve, though single readings can be large; an effect the other way counts as inactive or inconclusive; further: series mostly up to about 58 µM
GloSensor cGMP – control cell line activity, Npr1 antagonist counter-screen. shares compounds with NPR1 antag. HEK293 GloSensor cGMP, SNP-stimulated, luminescence. Potency, µM (titrated, usually from 57.6 µM), usual class: inhibitors. actives 69% (n = 1,400); further: nearly all actives have a fitted effect of over 70% in size
Of the large screens only hits and unclear results are named; the others gave an inactive call (follow-up assays come after a bar, where shown). Unless noted, the call rests on the fitted dose curve.

O=c1c2nc(Nc3cccc(F)c3)ccc2ncn1-c1cccnc1	NIH3T3 tox inconclusive, HEK293 tox inconclusive, NPR1 antag inconclusive
c1ccc(OCc2noc(CN3CCN(C(c4ccccc4)c4ccccc4)CC3)n2)cc1	HEK293 tox inconclusive
COc1ccc(C(=O)N2CCN(C(=O)c3nnn4c3COC(c3ccc(Cl)cc3)C4)CC2)c(C)c1 (stereo unspecified)	NIH3T3 tox inconclusive, HEK293 tox inconclusive, NPR1 antag 10µM | NPR1 antag cnf 19.3µM | NPR2 antag 19.3µM | FLuc counter inactive | GloSensor cGMP 13.7µM
CNc1nccc(N2CCC(CC(=O)N3CCN(c4ccccc4C)CC3)CC2)n1	NIH3T3 tox 44.7µM, HEK293 tox 28.2µM, NPR1 antag inconclusive | NPR1 antag cnf inconclusive | NPR2 antag inconclusive | FLuc counter inactive | GloSensor cGMP inconclusive
COc1ccccc1-c1cc2c(nc1OC)nc(CC1CC1)n2C	NIH3T3 tox inconclusive, HEK293 tox inconclusive
Cc1c(C(C)NC(=O)c2cc(CC(C)C)nn2C)cnn1-c1ccccc1 (stereo unspecified)	NPR1 antag 0.28µM | NPR1 antag cnf 0.43µM | NPR2 antag 0.48µM | FLuc counter inactive | GloSensor cGMP 0.43µM
CC1=NS(=O)(=O)N(C)C=C1C(=O)OCc1nc(-c2cccc(Cl)c2)no1	HEK293 tox inconclusive, NPR1 antag 14µM | NPR1 antag cnf 22µM | NPR2 antag inconclusive | FLuc counter inactive | GloSensor cGMP inconclusive
CN(Cc1ccncc1)Cc1ccc(-c2ccccc2)cc1	NIH3T3 tox inconclusive, HEK293 tox 71µM, NPR1 antag inconclusive | NPR1 antag cnf 22µM | NPR2 antag 28µM | FLuc counter inactive | GloSensor cGMP 18µM
COc1ccccc1-c1nccc2c(=O)cc(-c3ccccn3)oc12	NIH3T3 tox inconclusive, HEK293 tox inconclusive
COc1ncccc1CN1CCC2(CC1)OC(=O)N(Cc1ccc(O)cc1)C2(C)c1ccccc1 (stereo unspecified)	NIH3T3 tox inconclusive, HEK293 tox inconclusive | NPR1 antag cnf inactive | NPR2 antag inconclusive | FLuc counter inactive | GloSensor cGMP inactive
Cc1ncnc(N2CCC3(CC2)CC(=O)N(CCCc2ccccc2)C3)c1C	NIH3T3 tox inconclusive, HEK293 tox inconclusive, NPR1 antag 4.47µM | NPR1 antag cnf 5.44µM | NPR2 antag 6.85µM | FLuc counter inactive | GloSensor cGMP 5.44µM
CC1Oc2ccc(NC(=O)c3ccc(F)cc3)cc2CN(Cc2ccc3c(c2)OCO3)C1=O (stereo unspecified)	NIH3T3 tox inconclusive, HEK293 tox inconclusive, NPR1 antag inconclusive | NPR1 antag cnf 24µM | NPR2 antag inconclusive | FLuc counter inactive | GloSensor cGMP 31µM
CC#CCn1cc2c3c(cccc31)[C@H](CC(C)C)N[C@H](C(=O)NCc1ccc(OC)cc1)C2	NIH3T3 tox inconclusive, HEK293 tox inconclusive
CCc1ccc(CN2CCC(O)(Cc3cc(-c4cccc(OC)c4)no3)CC2)o1	NIH3T3 tox inconclusive, HEK293 tox inconclusive | NPR1 antag cnf inactive | NPR2 antag inactive | FLuc counter inactive | GloSensor cGMP inconclusive
COc1ccc(C2Cn3nnc(C(=O)NC4CCCCCC4)c3CO2)cc1 (stereo unspecified)	NIH3T3 tox inconclusive, HEK293 tox inconclusive, NPR1 antag inconclusive
COc1cc(NC(=O)Cn2c(N(C)Cc3ccccc3)nc(C)cc2=O)cc(OC)c1	NIH3T3 tox inconclusive, HEK293 tox 16µM, NPR1 antag 7.9µM | NPR1 antag cnf 11µM | NPR2 antag 12µM | FLuc counter inactive | GloSensor cGMP 6.9µM
CC(=O)Nc1ccc(C(=O)N2CCC3(CC2)N=C(c2ccc(Br)cc2)NO3)cc1	HEK293 tox inconclusive, NPR1 antag 12.6µM | NPR1 antag cnf 19.3µM | NPR2 antag 15.3µM | FLuc counter inactive | GloSensor cGMP 15.3µM
